Experimental data reported in PubChem BioAssay (NCATS).
Results filed as inconclusive are left out. Calls of active or inactive are those of the source. The call rests on the fitted dose curve; in most records, active means well fitted inhibition curve with a large enough effect; inconclusive means small, poorly fitted or top-dose-only effect; inactive means flat fitted curve, though single readings scatter. Numbered stars: 1 amine (or outer) side, 2 acyl side, 3 side chain; on linkers, the order of the positions; unused ones are H or OH. Bridge positions count the residues as written; N and C are the ends. Square brackets hold non-standard residues; d marks the D form. Peptide text beside a SMILES is read from it. I, II: the chains in the order shown. Actinocin(9to1) = Cc1c2oc3c(C)ccc(C(=O)[*:1])c3nc-2c(C(=O)[*:2])c(N)c1=O; NMeV = CN[C@H](C(=O)O)C(C)C; Sar = CNCC(=O)O

System: CP203
Assay: qHTS profiling for inhibitors of Plasmodium falciparum proliferation (AID 504749); further: nearly all actives have a fitted effect of over 60% in size;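 on activity, negative = inhibition: 0% = DMSO vehicle and full inhibition = artemisinin control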
Details: P. falciparum in erythrocytes, SYBR Green DNA, 72 h; series mostly up to 28.7 µM; activity, negative = inhibition: at the top concentration
Excerpt: NIH National Institute of Allergy and Infectious Diseases [NIAID] NIH Chemical Genomics Center [NCGC] MLPCN Grant: None Assay Provider: Xinzhuan Su, NIAID NCGC Assay Overview: Plasmodium falciparum is a virulent malarial parasite that kills 1-2 million people worldwide each year. Transmitted by mosquitoes, the sporozoite form of the parasite enters the blood stream to infect hepatocytes, where they become merozoites that infect red blood cells (erythrocytes). Within erythrocytes, merozoites begin a […] cycle of growth and division, after which the parasite is released to infect new red blood cells. Gametocytes, which form within erythrocytes as well, circulate in the bloodstream and are ingested by the mosquito, thereby completing the life cycle. To profile malarial isolates for differential chemical responses and to identify inhibitors of malarial growth, an assay that measures P. falciparum growth and replication within erythrocytes was employed. This assay uses a DNA binding fluorescent dye (SYBR Green) to detect parasite DNA following cell lysis. Because mature erythrocytes lack DNA, only Plasmodium-derived DNA is detected.
NCGC Assay Protocol Summary: The SYBR Green viability assay was adapted from a method described previously (Plouffe et al., 2008). For screening 3 ul culture medium was dispensed into 1536 well black clear bottom plates (Aurora Biotechnologies) using a Multidrop Combi (Thermo Fisher Scientific Inc.), 23 nL compounds in DMSO were added by a pin tool (Kalypsys), and 5 ul of erythrocytes infected with P. falciparum (0.3% parasitemia, 2.5% hematocrit final concentration) were added. The plates were incubated at 37 C in a humidified incubator in 5% CO2 for 72 h, and 2 ul lysis buffer (20 mM Tris HCl, 10 mM EDTA, 0.16% saponin, 1.6% triton X, 10X SYBR Green I supplied as 10,000X […] by Invitrogen) was added to each well. The plates were mixed for 25 sec with gentle shaking and incubated overnight at room temperature in the dark. The following morning, fluorescence intensity at 485(14) nm excitation and 535(25) nm emission wavelengths was measured on an EnVision (Perkin Elmer) plate reader. Plate reads were normalized relative to the control inhibitor (0.29 uM artemisinin) and vehicle (DMSO) wells present on each plate and then corrected by an algorithm using vehicle-only control plates at the beginning and end of the compound plate stack.
Potency means the concentration at half of the fitted maximal effect.

Question: Which “activity, negative = inhibition” value does the source give for CN1C(CCl)Nc2cc(Cl)c(S(N)(=O)=O)cc2S1(=O)=O (stereo not given) here?
Answer: -2.03% (inactive)

Question: For CCCCCCCCCCCCCCCC[N+](C)(C)CC, which Potency is on record?
Answer: 10.7 µM (active)

Question: With N[C@@H](Cc1cnc[nH]1)C(=O)O as the compound, how does the “activity, negative = inhibition” value read?
Answer: -16% (inactive)

Question: Which Potency does the source give for COc1cc2c(cc1OC)C(C(C(=O)N(CCc1ccc(OC)c(OC)c1OC)CCc1ccc(OC)c(OC)c1OC)c1ccccc1)=NCC2 (stereo not given) here?
Answer: 6.75 µM (active)

Question: Which “activity, negative = inhibition” value does the source give for COC(=O)[C@@H]1CC2=CC(=O)CC[C@]2(C)[C@@]23O[C@@H]2C[C@@]2(C)[C@@H](CC[C@@]24CCC(=O)O4)[C@H]13 here?
Answer: -7.05% (inactive)

Question: With CCCCN1CCCC1C(=O)Nc1c(C)cc(C)cc1C (stereo not given) as the compound, how does the “activity, negative = inhibition” value read?
Answer: -1.01% (inactive)

Question: Which “activity, negative = inhibition” value does the source give for CCOc1ccc(Cc2nccc3cc(OCC)c(OCC)cc23)cc1OCC here?
Answer: -20.8% [at 12.8 µM] (inactive)

Question: How did the “activity, negative = inhibition” value turn out when CC(=O)Nc1c(I)cc(I)c(C(=O)O)c1I was run?
Answer: 0.409% (inactive)

Question: For CC(C)COC(=O)OCN1C(=O)CN(CCN2CC(=O)N(COC(=O)OCC(C)C)C(=O)C2)CC1=O, which “activity, negative = inhibition” value is on record?
Answer: -6.75% (inactive)

Question: Which “activity, negative = inhibition” value does the source give for CC(=O)N/N=C/c1ccc([N+](=O)[O-])o1 here?
Answer: -0.0111% (inactive)

Question: With C[C@H]1C[C@H]2[C@@H]3CCC4=CC(=O)C=C[C@]4(C)[C@@]3(Cl)[C@@H](O)C[C@]2(C)[C@@]1(O)C(=O)CO as the compound, how does the “activity, negative = inhibition” value read?
Answer: -19.1% (inactive)

Question: With CN1C2CCC1CC(OC(=O)c1c[nH]c3ccccc13)C2 (stereo not given) as the compound, how does the “activity, negative = inhibition” value read?
Answer: 10.3% (inactive)

Question: With COc1cc(OC)cc(OC)c1 as the compound, how does the “activity, negative = inhibition” value read?
Answer: -0.51% (inactive)

Question: With CC(C)NC[C@@H](O)COc1cccc2ccccc12 as the compound, how does the Potency read?
Answer: 10.7 µM (active)

Question: How did the “activity, negative = inhibition” value turn out when CC(C)(C(=O)c1cccnc1)c1cccnc1 was run?
Answer: 3.06% [at 12.8 µM] (inactive)

Question: Cc1c2oc3c(C)ccc(C(=O)N[C@@H]4C(=O)N[C@H](C(C)C)C(=O)N5CCC[C@H]5C(=O)N(C)CC(=O)N(C)[C@@H](C(C)C)C(=O)O[C@@H]4C)c3nc-2c(C(=O)N[C@@H]2C(=O)N[C@H](C(C)C)C(=O)N3CCC[C@H]3C(=O)N(C)CC(=O)N(C)[C@@H](C(C)C)C(=O)O[C@@H]2C)c(N)c1=O (I: T[dV]P[Sar][NMeV] / II: T[dV]P[Sar][NMeV]; ester I:1-I:C, II:1-II:C; linker I:N-II:N via Actinocin(9to1)) was tested. Which Potency did it give?
Answer: 0.006 µM (active)

Question: Which “activity, negative = inhibition” value does the source give for CC(=O)OCC(=O)[C@@]1(OC(C)=O)[C@@H](C)C[C@H]2[C@@H]3C[C@H](F)C4=CC(=O)C=C[C@]4(C)[C@@]3(F)[C@@H](O)C[C@@]21C here?
Answer: -1.51% (inactive)

Question: CN1CCC[C@@H]1c1cccnc1 was tested. Which “activity, negative = inhibition” value did it give?
Answer: 1.47% (inactive)

Question: How did the “activity, negative = inhibition” value turn out when Oc1c(I)cc(Cl)c2cccnc12 was run?
Answer: 3.79% (inactive)

Question: Which “activity, negative = inhibition” value does the source give for CCCCCCCCCCCCCCNCCO here?
Answer: -16.6% (inactive)

Question: Which “activity, negative = inhibition” value does the source give for CCN(CC)CCNC(=O)COc1ccc(Cl)cc1 here?
Answer: -11.8% (inactive)

Question: Which Potency does the source give for COc1cc(NS(C)(=O)=O)ccc1Nc1c2ccccc2nc2ccccc12 here?
Answer: 4.26 µM (active)

Question: For CCOC(=O)/C=C(C)/C=C/C=C(C)/C=C/c1c(C)cc(OC)c(C)c1C, which “activity, negative = inhibition” value is on record?
Answer: -14.4% (inactive)

Question: For CC(O)C(=O)O (stereo not given), which “activity, negative = inhibition” value is on record?
Answer: -3.04% (inactive)

Question: For Cc1c(C(C)C)c(=O)n(-c2ccccc2)n1C, which “activity, negative = inhibition” value is on record?
Answer: -0.821% (inactive)

Question: For CC(C)(Oc1ccc(Cl)cc1)C(=O)O, which “activity, negative = inhibition” value is on record?
Answer: -0.455% (inactive)

Question: With Nc1cc(Cl)c(NC2=NCCN2)c(Cl)c1 as the compound, how does the “activity, negative = inhibition” value read?
Answer: -0.763% (inactive)

Question: Nc1ccc(C(=O)O)cc1 was tested. Which “activity, negative = inhibition” value did it give?
Answer: -1.99% (inactive)

Question: For C[N+]1(CCCCC[N+]2(C)CCCC2)CCCC1, which “activity, negative = inhibition” value is on record?
Answer: 4.82% (inactive)

Question: O=C(O)CCCCC(=O)O was tested. Which “activity, negative = inhibition” value did it give?
Answer: 4.89% (inactive)

Question: CCCCCCCCCCCCCCCCOP(=O)([O-])OCC[N+](C)(C)C was tested. Which “activity, negative = inhibition” value did it give?
Answer: -0.491% (inactive)

Question: For COc1ccc(C2C(=O)c3ccccc3C2=O)cc1, which “activity, negative = inhibition” value is on record?
Answer: -8.84% (inactive)

Question: For CCC(C(=O)OCCN(CC)CC)c1ccccc1 (stereo not given), which “activity, negative = inhibition” value is on record?
Answer: -7.59% (inactive)

Question: How did the Potency turn out when COc1ccc(CN2CCN(C(c3ccc(F)cc3)c3ccc(F)cc3)CC2)c(OC)c1OC was run?
Answer: 13.5 µM (active)

Question: How did the “activity, negative = inhibition” value turn out when COCc1c(C(C)C)nc(C(C)C)c(/C=C/[C@@H](O)C[C@@H](O)CC(=O)O)c1-c1ccc(F)cc1 was run?
Answer: -14.5% (inactive)

Question: Which “activity, negative = inhibition” value does the source give for Nc1ccc(C(=O)Nc2ccccc2N)cc1 here?
Answer: 14.1% (inactive)

Question: How did the “activity, negative = inhibition” value turn out when CCC(=O)c1c(O)cc(O)cc1O was run?
Answer: 0.215% (inactive)

Question: For CC(=O)N(O)CCCCCNC(=O)CCC(=O)N(O)CCCCCNC(=O)CCC(=O)N(O)CCCCCN, which “activity, negative = inhibition” value is on record?
Answer: 2.11% [at 12.8 µM] (inactive)

Question: O=C(Nc1ccc(Oc2ccc(Cl)cc2)c(Cl)c1)c1cc(I)cc(I)c1O was tested. Which “activity, negative = inhibition” value did it give?
Answer: -7.07% (inactive)

Question: With Cc1ccnc(NS(=O)(=O)c2ccc(N)cc2)n1 as the compound, how does the “activity, negative = inhibition” value read?
Answer: 1.82% [at 12.8 µM] (inactive)
